Laboratory results taken from PubChem BioAssay (EPA / NIEHS).
Inconclusive results are not listed. Some compounds were tested as several samples or in several runs, with calls that do not always agree. Active and inactive are the calls of the source. How the source made its calls, unless noted: active means hit-call score of the fitted dose curve at least 0.9, where 1 is the maximum; inconclusive means response in the unintended direction; inactive means score below 0.9.

How the values were obtained:
[1] = CCTE_Simmons_CellTiterGLO_HEK293T: Viability Assessment in CCTE's Assays for Thyroperoxidase (TPO) Inhibition, Simmons Lab (AID 2283665)
How it was run: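 Cytotoxicity counter-screen: human HEK293T cells in low-serum (1% FBS) medium receive test chemical, 5 nM to 87.5 uM final, for 24 h; ATP is quantified by luciferase luminescence.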

[2] = Tanguay_ZF_120hpf_TR_legacy: (Legacy) Oregon State University Tanguay Lab 120 Hour Post-fertilization zebrafish Assay for Touch Response (AID 2283667)
How it was run: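 Tropical 5D wild-type zebrafish embryos statically exposed to 120 hpf at 28°C, sealed and dark-covered, 0.64% DMSO final; touch response scored as present/absent by brightfield microscopy at 120 hpf. Trimethyltin chloride 5 uM positive control; dead embryos not scored.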

[3] = read-out: organic anion transporter (SLCO1B1), SLCO1B1 (gene 10599); assay: CLD_SLCO1B1_6hr: CellzDirect (CLD) Gene Expression Assay for organic anion transporter (SLCO1B1) at 6 hours (AID 2283668);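 further: active means mRNA induction above DMSO baseline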
How it was run: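 Primary human hepatocytes dosed daily with test chemicals (multiple concentrations) in 0.2% DMSO vehicle; harvested at 6 h. SLCO1B1 mRNA quantified by qNPA chemiluminescence, fitted as gain-of-signal versus DMSO; cytotoxicity from phase-contrast morphology flagged alongside.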

[4] = read-out: Cytochrome P450 (CYP24A1_1), CYP24A1 (gene 1591); assay: LTEA_HepaRG_CYP24A1_1: Life Technologies and Expression Analysis (LTEA) Assay for Cytochrome P450 (CYP24A1_1) using HepaRG (AID 2283671; active means hit-call score of the fitted dose curve at least 0.9, where 1 is the maximum; inactive means score below 0.9); conditions: mRNA level, 48 h; actives raise or lower the signal
How it was run: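 Differentiated human HepaRG cells in serum-free induction medium, exposed 48 h in duplicate to eight half-log concentrations from 100 uM top, 0.5% DMSO. Transcript measured by TaqMan qRT-PCR, normalised to ACTB, GAPDH, POLR2A; bidirectional fitting versus DMSO.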

[5] = read-out: Cytochrome P450 2B6 (Homo sapiens) (UniProt P20813); assay: CLD_CYP2B6_6hr: CellzDirect (CLD) Gene Expression Assay for xenobiotic metabolism (CYP2B6) at 6 hours (AID 2283677);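 further: actives raise CYP2B6 transcript above DMSO baseline so AC50 marks an inducer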
How it was run: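 Primary human hepatocytes dosed with chemicals at multiple concentrations, vehicle 0.2% DMSO; CYP2B6 mRNA induction measured 6 h after dosing by quantitative nuclease protection assay with chemiluminescence, gain of signal fitted relative to DMSO.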

[6] = CCTE_Padilla_ZF_144hpf_TERATOSCORE: (Legacy) CCTE's 144 Hour Post-fertilization zebrafish Assay Teratoscore, Padilla Lab (AID 2283679; active means hit-call score of the fitted dose curve at least 0.9, where 1 is the maximum; inactive means score below 0.9;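 on AC50: zebrafish embryos with chorions exposed by immersion from 6-8 hpf to 5 dpf with daily renewal; teratogenicity score from eye scoring of death hatching and malformations at 144 hpf; higher score means more developmental defects relative to DMSO baseline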)
How it was run: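 Larvae scored by eye at 144 hpf for death, hatching and malformations after a day in clean Hanks'. Before that, daily-renewed exposure at 80 uM (0.4% DMSO, 26C) from roughly 6-8 hpf through 5 dpf, 4 embryos per chemical.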

[7] = read-out: Cytochrome P450 3A4 (Homo sapiens) (UniProt P08684); assay: CLD_CYP3A4_6hr: CellzDirect (CLD) Gene Expression Assay for xenobiotic metabolism (CYP3A4) at 6 hours (AID 2283680)
How it was run: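 Primary human hepatocytes (two donor preparations) dosed; CYP3A4 mRNA harvested at 6 h and quantified by qNPA chemiluminescence. Gain of signal fitted against 0.2% DMSO vehicle; cytotoxicity flagged by phase-contrast morphology.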

[8] = read-out: ABC Transporter (ABCB1), ABCB1 (gene 5243); assay: CLD_ABCB1_24hr: CellzDirect (CLD) Gene Expression Assay for ABC Transporter (ABCB1) at 24 hours (AID 2283684);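 on AC50: potency for increase in ABCB1 mRNA relative to DMSO vehicle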
How it was run: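 Primary human hepatocytes, two donor preparations, dosed daily with fresh solutions; vehicle 0.2% DMSO; harvested at 24 h. ABCB1 mRNA measured by quantitative nuclease protection assay (chemiluminescence); morphology-based cytotoxicity annotated.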

[9] = read-out: Cytochrome P450 2C19 (Homo sapiens) (UniProt P33261); assay: CLD_CYP2C19_24hr: CellzDirect (CLD) Gene Expression Assay for xenobiotic metabolism (CYP2C19) at 24 hours (AID 2283687);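 further: activity means mRNA induction above DMSO vehicle baseline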
How it was run: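 Primary human hepatocytes (two donor preparations) dosed daily with fresh test chemical in 0.2% DMSO vehicle; CYP2C19 mRNA induction measured at 24 h by quantitative nuclease protection assay with chemiluminescence, fitted for gain of signal versus DMSO.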

[10] = read-out: Cytochrome P450 3A4 (Homo sapiens) (UniProt P08684); assay: CLD_CYP3A4_24hr: CellzDirect (CLD) Gene Expression Assay for xenobiotic metabolism (CYP3A4) at 24 hours (AID 2283689)
How it was run: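 Primary human hepatocytes from two donors dosed daily with fresh compound for two days, 0.2% DMSO vehicle. CYP3A4 mRNA at 24 hr by qNPA chemiluminescence; gain-of-signal fit versus DMSO, cytotoxicity flagged by morphology.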

[11] = read-out: Glyceraldehyde-3-phosphate dehydrogenase (Homo sapiens) (UniProt P04406); assay: CLD_GAPDH_24hr: CellzDirect (CLD) Gene Expression Assay for Baseline Control (Glyceraldehyde 3-phosphate dehydrogenase) at 24 hours (AID 2283692)
How it was run: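 Primary human hepatocytes (two donor preparations) dosed daily for two days, 0.2% DMSO vehicle; GAPDH mRNA measured at 24 h by qNPA chemiluminescence as a background control, gain-of-signal fitted against DMSO.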

[12] = read-out: alkyl and aryl transferase (GSTA2), GSTA2 (gene 2939); assay: CLD_GSTA2_6hr: CellzDirect (CLD) Gene Expression Assay for alkyl and aryl transferase (GSTA2) at 6 hours (AID 2283666)
How it was run: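 Primary human hepatocytes from two donor preparations were dosed daily with fresh compound at multiple concentrations, 0.2% DMSO vehicle. GSTA2 mRNA was measured at 6 hours by qNPA chemiluminescence; induction fitted relative to DMSO, with cytotoxicity flagged morphologically.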

[13] = read-out: xenobiotic metabolism (CYP1A1), CYP1A1 (gene 1543); assay: CLD_CYP1A1_24hr: CellzDirect (CLD) Gene Expression Assay for xenobiotic metabolism (CYP1A1) at 24 hours (AID 2283673);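 further: CYP1A1 mRNA level by quantitative nuclease protection with chemiluminescence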
How it was run: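 Primary human hepatocytes dosed daily with fresh solutions in 0.2% DMSO vehicle. mRNA measured at 24 h by quantitative nuclease protection assay with chemiluminescence; gain-of-signal fit versus DMSO, with morphology-based cytotoxicity flags.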

[14] = read-out: Glyceraldehyde-3-phosphate dehydrogenase (Homo sapiens) (UniProt P04406); assay: CLD_GAPDH_6hr: CellzDirect (CLD) Gene Expression Assay for Baseline Control (Glyceraldehyde 3-phosphate dehydrogenase) at 6 hours (AID 2283681);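 further: active means increased signal relative to DMSO vehicle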
How it was run: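 Primary human hepatocytes from two donor preparations, dosed at multiple concentrations with 0.2% DMSO vehicle; GAPDH mRNA measured 6 h after dosing by chemiluminescent quantitative nuclease protection assay (qNPA) on denatured lysates. Serves as background control; cytotoxicity annotated by morphology.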

[15] = read-out: Cytochrome P450 2C9 (Homo sapiens) (UniProt P11712); assay: CLD_CYP2C9_24hr: CellzDirect (CLD) Gene Expression Assay for xenobiotic metabolism (CYP2C9) at 24 hours (AID 2283688)
How it was run: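 Primary human hepatocytes from two donor preparations, dosed daily for two days at multiple concentrations; vehicle 0.2% DMSO. CYP2C9 mRNA induction at 24 h measured by qNPA chemiluminescence relative to DMSO; cytotoxicity annotated from morphology.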

[16] = read-out: sulfotransferase (SULT2A), SULT2A1 (gene 6822); assay: CLD_SULT2A_24hr: CellzDirect (CLD) Gene Expression Assay for sulfotransferase (SULT2A) at 24 hours (AID 2283694)
How it was run: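 Primary human hepatocytes from two donor preparations were dosed daily with fresh solutions, vehicle 0.2% DMSO. At 24 h, lysates went to quantitative nuclease protection (qNPA) with S1 digestion and chemiluminescent readout. Cytotoxicity was annotated from phase-contrast morphology.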

[17] = read-out: glucuronosyltransferase (UGT1A1), UGT1A1 (gene 54658); assay: CLD_UGT1A1_24hr: CellzDirect (CLD) Gene Expression Assay for glucuronosyltransferase (UGT1A1) at 24 hours (AID 2283696)
How it was run: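 Primary human hepatocytes from two donor preparations were dosed (0.2% DMSO vehicle) and harvested at 24 h; UGT1A1 mRNA induction was quantified by chemiluminescent qNPA, fitted as gain relative to DMSO.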

[18] = read-out: HMG-CoA synthase (HMGCS2), HMGCS2 (gene 3158); assay: CLD_HMGCS2_6hr: CellzDirect (CLD) Gene Expression Assay for HMG-CoA synthase (HMGCS2) at 6 hours (AID 2283682);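 further: actives raise HMGCS2 transcript above the 0.2% DMSO vehicle baseline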
How it was run: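 Primary human hepatocytes dosed daily with fresh chemical, 0.2% DMSO vehicle; HMGCS2 mRNA measured at 6 h by qNPA chemiluminescence. Gain of signal fitted against DMSO; cytotoxicity flagged from phase-contrast morphology.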

[19] = read-out: ABC Transporter (ABCB11), ABCB11 (gene 8647); assay: CLD_ABCB11_24hr: CellzDirect (CLD) Gene Expression Assay for ABC Transporter (ABCB11) at 24 hours (AID 2283674; active means hit-call score of the fitted dose curve at least 0.9, where 1 is the maximum; inactive means score below 0.9)
How it was run: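 Primary human hepatocytes were dosed daily for two days, with 0.2% DMSO vehicle. ABCB11 mRNA induction was measured at 24 hours by quantitative nuclease protection assay with chemiluminescence. Gain of signal was fitted relative to DMSO.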

Measured: AC50

Chain of Cytochrome P450 2C19 (Homo sapiens) (P33261 whole entry, looked up): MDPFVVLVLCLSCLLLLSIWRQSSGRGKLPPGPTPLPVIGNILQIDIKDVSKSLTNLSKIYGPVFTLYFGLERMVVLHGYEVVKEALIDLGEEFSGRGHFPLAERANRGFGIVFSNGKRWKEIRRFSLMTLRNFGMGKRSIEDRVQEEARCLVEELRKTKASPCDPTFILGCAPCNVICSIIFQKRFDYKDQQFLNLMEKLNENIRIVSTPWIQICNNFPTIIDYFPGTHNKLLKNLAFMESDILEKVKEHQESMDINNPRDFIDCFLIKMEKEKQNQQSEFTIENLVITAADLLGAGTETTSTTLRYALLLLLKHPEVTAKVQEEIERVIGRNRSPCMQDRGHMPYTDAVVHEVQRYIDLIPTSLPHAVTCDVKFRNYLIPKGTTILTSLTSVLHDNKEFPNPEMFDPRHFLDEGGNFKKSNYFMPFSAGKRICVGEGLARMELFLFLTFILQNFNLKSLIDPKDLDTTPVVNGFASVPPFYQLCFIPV
Chain of Cytochrome P450 3A4 (Homo sapiens) (P08684 whole entry, looked up): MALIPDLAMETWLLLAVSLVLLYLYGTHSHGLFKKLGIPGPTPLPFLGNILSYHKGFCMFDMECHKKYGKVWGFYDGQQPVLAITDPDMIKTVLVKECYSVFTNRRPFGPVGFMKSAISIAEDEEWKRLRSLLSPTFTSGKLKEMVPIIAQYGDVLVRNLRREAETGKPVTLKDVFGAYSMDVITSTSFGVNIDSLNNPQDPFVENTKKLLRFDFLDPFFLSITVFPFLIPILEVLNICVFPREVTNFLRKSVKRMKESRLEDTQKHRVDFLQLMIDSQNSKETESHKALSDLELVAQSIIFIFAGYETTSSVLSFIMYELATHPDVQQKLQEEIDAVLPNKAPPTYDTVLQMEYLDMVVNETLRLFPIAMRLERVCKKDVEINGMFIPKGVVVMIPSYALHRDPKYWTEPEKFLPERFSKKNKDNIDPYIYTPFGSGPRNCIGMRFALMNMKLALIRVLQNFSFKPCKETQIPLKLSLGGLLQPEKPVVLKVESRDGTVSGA
Chain of Glyceraldehyde-3-phosphate dehydrogenase (Homo sapiens) (P04406 whole entry, looked up): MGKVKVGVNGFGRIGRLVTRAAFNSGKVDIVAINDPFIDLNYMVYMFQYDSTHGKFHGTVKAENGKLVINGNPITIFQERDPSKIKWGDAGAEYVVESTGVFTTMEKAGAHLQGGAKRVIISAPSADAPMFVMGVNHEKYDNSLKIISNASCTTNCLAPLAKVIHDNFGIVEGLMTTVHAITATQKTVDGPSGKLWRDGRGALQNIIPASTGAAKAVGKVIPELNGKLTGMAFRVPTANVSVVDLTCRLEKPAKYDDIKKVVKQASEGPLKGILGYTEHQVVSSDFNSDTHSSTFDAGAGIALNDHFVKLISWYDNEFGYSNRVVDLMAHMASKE

S=C(S)NCCNC(=S)S.[Mn+2].[S-]C([S-])=NCCN=C([S-])[S-].[Zn+2]
inactive: [1] | [2] | [3] | [4] | [6] | [9] | [10] | [11]
active: [5] 2.55 µM | [6] 29.3 µM | [7] 3.97 µM | [8] 1.5 µM

CCCCCOC(=O)COc1cc(N2C(=O)C3=C(CCCC3)C2=O)c(F)cc1Cl
active: [5] 20 µM | [6] 3.14 µM | [7] 3.78 µM | [10] 4.01 µM
not listed: [1] | [3] | [4] | [9] | [18] | [19]
inactive: all other assays above

CC(C)(C)[C@@H](O)[C@@H](Cc1ccc(Cl)cc1)n1cncn1
active: [13] 12.1 µM | [5] 1.73 µM | [6] 46.7 µM | [18] 1.9 µM | [8] 9.46 µM | [10] 2.66 µM
inactive: [12] | [2] | [7] | [14] | [11] | [16]

CCOC(=O)NCCOc1ccc(Oc2ccccc2)cc1
inactive: [2] | [3] | [13] | [7] | [8] | [9] | [15] | [16]
active: [5] 3.97 µM | [6] 15.4 µM

O=C(c1ccccc1)C1CCCCC1
inactive: [2] | [6]

CCC(O)=C1C(=O)CC(C(=O)O)CC1=O (stereo not drawn)
inactive: [12] | [3] | [19] | [6] | [14] | [18] | [8] | [15] | [11]

CC(=O)S[C@@H]1CC2=CC(=O)CC[C@]2(C)[C@H]2CC[C@@]3(C)[C@@H](CC[C@@]34CCC(=O)O4)[C@H]12
active: [6] 38.3 µM

CCCCC(CC)CN1C(=O)C2C3C=CC(C3)C2C1=O (stereo not drawn)
active: [13] 20 µM | [5] 4.33 µM | [6] 13 µM | [10] 20 µM
inactive: [2] | [7] | [8] | [16]

C[C@]12CC[C@@H]3c4ccc(O)cc4C[C@@H](CCCCCCCCCS(=O)CCCC(F)(F)C(F)(F)F)[C@H]3[C@@H]1CC[C@@H]2O (stereo partly drawn)
inactive: [2] | [6]

COC(=O)c1ccc(I)cc1S(=O)(=O)NC(=O)Nc1nc(C)nc(OC)n1
active: [5] 0.397 µM | [7] 0.348 µM | [8] 20 µM
inactive: [12] | [3] | [13] | [19] | [6] | [14] | [18] | [9]

CC(=O)[C@H]1CC[C@H]2[C@@H]3CCC4=CC(=O)CC[C@]4(C)[C@H]3CC[C@]12C
inactive: [2]
active: [6] 8.03 µM

OB(O)O
inactive: [2] | [3] | [19] | [6] | [14] | [8] | [10] | [11] | [16]

C#CCOC(=O)[C@@H](C)Oc1ccc(Oc2ncc(Cl)cc2F)cc1
active: [5] 0.000426 µM | [6] 0.593 µM
not listed: [1] | [4] | [7] | [12] | [13] | [15] | [17]
inactive: all other assays above

CCOC(=O)COc1cc(-n2ncc(C(F)(F)F)c(C)c2=O)c(F)cc1Cl
active: [5] 2.49 µM | [6] 0.458 µM | [7] 4.73 µM | [10] 20 µM
inactive: [2] | [13] | [14] | [18] | [8] | [9] | [11]

CC1(C)C(C=C(Cl)Cl)C1C(=O)OCc1cccc(Oc2ccccc2)c1 (stereo not drawn)
active: [5] 0.083 µM | [6] 3.31 µM
not listed: [1] | [2] | [4] | [16] | [17] | [19]
inactive: all other assays above

COC(=O)c1c(Cl)nn(C)c1S(=O)(=O)NC(=O)Nc1nc(OC)cc(OC)n1
active: [6] 58.9 µM | [10] 4.62 µM
inactive: [12] | [13] | [5] | [7] | [14] | [18] | [8] | [11] | [16]
